This note sets out measurements from PubChem BioAssay (NCI).

“And” between values parts separate entries of the source, which are not always exact repeats. Equal entries are not always repeated. Compounds without any hit were thinned out: in the full panel of roughly 83,000, 20% have a hit.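 Testing used 96-well plates and a 48-hour single-concentration exposure. Example: -40 means 40% of the starting cells died.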 Unmarked numbers belong to inactive results. The source made the active and inactive calls. The calls were made as follows: active = growth percent below 10; inactive = the rest.

The assay relates to MDA-MB-468 breast. As to the kind of experiment: NCI-60 one-dose screen, 48 h (100 = growth as untreated, 0 = no growth, -100 = all killed). To be noted: 10 µM unless noted.
Regarding `Cc1cccc(NC(=O)N/C(N)=N/c2nc(C)c(C)s2)c1`, the growth is 14%. Turning to `O=C(Nc1ccccc1O)c1ccc(-c2ccc(Cl)cc2Cl)o1`, the growth is 80.8%. The same measure for `COc1cc(NC(C)CCCN)c2nc(C)ccc2c1Oc1ccc(F)cc1` (stereo not given): 57.3%; for `FC(F)(F)Sc1ccc(/C=C/c2cc(/C=C/c3ccc(SC(F)(F)F)cc3)n(-c3ccccc3)n2)cc1`: 95.8%. With `COc1ccc(-c2nsc3c2NC(=O)CC3c2cccc(Cl)c2)cc1` (stereo not given), the growth was -6.39% (active). Then `Nc1ccc2c3c(cccc13)-c1ccccc1-2`, with 88.6%.

Turning to `COc1ccc(Nc2cc(NC(=O)CNc3cc(OC)c(Cl)c(OC)c3Cl)ncn2)cc1`, the growth is 80.8%. For the compound `COc1cc(-c2nccc3cc4c(cc23)OCO4)cc(OC)c1OC`, the growth was -6.2% (active) and 5.32% (active). The same measure for `COC(=O)C1=C(C)C(=O)CC1`: 110%; for `CCN(CC)Cc1cccc(C(=O)OC)c1`: 97.2%; for `Cc1cc(C)cc(CCCCCCCCCCCCCCCCCC(=O)O)c1`: 106%. On to `COc1ccc(-n2c(-c3ccccc3)c(-c3ccccc3)c3c(SCC(=O)N/N=C/c4ccc(Cl)cc4)ncnc32)cc1`, for which the growth is 77.6%. The same measure for `CCCCCc1ccc(S(=O)(=O)Nc2cccc(-c3csc(NC(=O)CNCCN(C)C)n3)c2)cc1`: 82.9%; for `CCOC(=O)c1cnc2cc(Cl)c(F)cc2c1Nc1cccc(NS(C)(=O)=O)c1`: 87.6%. Then `C=C(C)[C@@H]1CC[C@]2(C(=O)n3ccnc3)CC[C@]3(C)[C@H](CC[C@@H]4[C@@]5(C)CCCNC(C)(C)[C@@H]5CC[C@]43C)[C@@H]12`, with -11.1% (active); and `FC(F)(F)c1ccc(/C=N/Nc2nnc3n2N=C(c2ccc(Cl)cc2)CS3)cc1`, with 74.3%.

For the compound `CC(C)N1C(=O)S/C(=C2/SC(=O)N(C(C)C)C2=O)C1=O`, the growth was 94.5%. Then `CCN(CC)CCOc1ccc2c(c1O)C(=O)c1ccccc1C2=O`, with 80.3%; and `O=C(/C=C/CN1CCOCC1)Nc1cc2c(Nc3cccc(Cl)c3F)ncnc2cc1OCCOC(F)F`, with -15.3% (active). The same measure for `C=C1C(=O)O[C@H]2[C@H]1CC/C(C=Nc1c(N)cc(F)cc1Br)=C\CC[C@@]1(C)O[C@@H]21`: 44%. Then `O=c1[nH]c2cc(Cl)c(Cl)cc2n2cc3ncccc3c12`, with 0.904% (active). Take `Cc1c2oc3c(C)ccc(C(=O)OC(C)C4NC(=O)C(C(C)C)N(C)C(=O)CN(C)C(=O)C5CCCN5C(=O)C(C(C)C)NC4=O)c3nc-2c(C(=O)OC(C)C2NC(=O)C(C(C)C)N(C)C(=O)CN(C)C(=O)C3CCCN3C(=O)C(C(C)C)NC2=O)c(N)c1=O` (stereo not given): the growth is -68.7% (active). Then `COc1ccc(-c2nnc(SCc3ccc(O)c4ncccc34)o2)cc1`, with 51.2%. The same measure for `C=CCO[C@H]1CO[C@H]2[C@@H]1OC[C@@H]2Oc1ccc(Nc2ccnc(Nc3ccc(O[C@H]4CO[C@H]5[C@@H]4OC[C@@H]5OCC=C)c(Cl)c3)n2)cc1Cl`: -84.5% (active); for `COc1cc(-c2nn(-c3ccc(NC(=O)NCCNS(=O)(=O)c4ccc(F)cc4)cc3)cc2-c2ccncc2)ccc1Cl`: -27% (active).
